GLA inh pH 4.5 – qHTS Assay for Inhibitors of Human alpha-Galactosidase at pH 4.5; Alpha-galactosidase A (Homo sapiens), P06280; purified enzyme, 4-MU-alpha-Gal fluorescence, pH 4.5; activity change, negative = inhibition, % at 105 µM; 230,000 tested, under 10 active; AID 1467, 2008
Target sequence (P06280 whole entry, looked up): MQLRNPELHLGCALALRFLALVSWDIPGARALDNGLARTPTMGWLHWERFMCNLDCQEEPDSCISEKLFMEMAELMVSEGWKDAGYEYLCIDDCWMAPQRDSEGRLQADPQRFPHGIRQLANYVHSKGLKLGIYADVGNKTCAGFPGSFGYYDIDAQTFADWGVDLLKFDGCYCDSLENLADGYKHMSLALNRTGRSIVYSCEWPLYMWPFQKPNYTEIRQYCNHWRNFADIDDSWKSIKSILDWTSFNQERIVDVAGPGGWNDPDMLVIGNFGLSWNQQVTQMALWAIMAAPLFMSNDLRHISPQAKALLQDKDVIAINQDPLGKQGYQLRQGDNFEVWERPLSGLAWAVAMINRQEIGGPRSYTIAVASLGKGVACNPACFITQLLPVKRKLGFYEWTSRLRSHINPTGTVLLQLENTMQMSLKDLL
aGal spleen mod – qHTS Assay for Inhibitors and Activators of Human alpha-Galactosidase From Spleen Homogenate; Alpha-galactosidase A (Homo sapiens), P06280; human spleen homogenate, 4MU-alpha-Gal fluorescence, 40 min; Potency, µM (top dose mostly 80 µM), hits mostly inhibitors; hit rate 0.008% among 240,000; AID 2107, 2009
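Spleen homogenate 1 ug + cpd (titration) + 4-MU-alpha-D-galactopyranoside 1 mM; 37C 40 min; 50 mM citrate/phosphate pH 5.0, 0.01% Tween-20; stop pH 10; fluorescence 365/440; AC50 via Hill.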
HTT cytoprotect – qHTS Multiplex Assay to Identify Dual Action Probes in a Cell Model of Huntington: Cytoprotection (ATP) | PC12 HTT-Q103 induced, cytoprotection, ATP luminescence, 40 h | Potency, µM (highest dose often 56.4 µM), usual class: activators | hit rate 0.14% among 230,000; further: nearly all actives have a fitted effect of over 45% in size
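Cells were plated at 1500 per well in phenol red-free DMEM with 5% equine and 5% calf serum. Tebufenozide (100 nM final) and compounds were added, then ATPlite reagent, and luminescence was read.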
HTT aggregate – qHTS Multiplex Assay to Identify Dual Action Probes in a Cell Model of Huntington: Aggregate Formation (GFP). hit rate 1.1% among 220,000. PC12 HttQ103-GFP aggregates, Acumen cytometry, 40 h. AID 1688, 2009. Potency, µM (top dose mostly 46.1 µM), hits mostly inhibitors; further: nearly all actives have a fitted effect of over 60% in size
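Aggregates are detected as GFP objects 1–25 µm with signal 6 STDEV over background in lysates of induced PC12 cells. These carry Huntingtin exon 1 with 103 glutamines fused to GFP under an ecdysone promoter; compounds titrated.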
Of the large screens only hits and unclear results are named; the others gave an inactive call. Only some compounds are listed: those with a hit (about 1.2% of all), similar ones and a draw of the others. The call rests on the fitted dose curve; in most records, active means well fitted curve in the direction sought with a large enough effect; inconclusive means small, poorly fitted or top-dose-only effect, or another doubt; inactive means no such curve, though single readings can be large; an effect the other way counts as inactive or inconclusive.

COc1cccc([C@@H]2Oc3ccc(Br)cc3[C@H](O)[C@H]2O)c1	none (no result: HTT aggregate)
O=C(Nc1cccnc1)C1(F)C(F)(F)C(F)(F)C(F)(F)C(F)(F)C1(F)F	HTT aggregate 6.31µM
O=C1c2ccsc2SCCN1Cc1c(Cl)cccc1Cl	HTT aggregate 22µM
COc1ccccc1NC1=C(N2CCCCC2)C(=O)c2ccccc2C1=O	HTT aggregate 13µM
O=C(CSc1c2c(nc3cc(Cl)ccc13)CCCC2)NCc1ccco1	HTT cytoprotect 13µM (no result: HTT aggregate)
CSc1nc(-c2ccc(C)cc2)nc(C(Cl)Cl)n1	HTT aggregate inconclusive
CN1CC(O)C2=CC(=O)C(=O)C=C21 (configuration not stated)	none (no result: GLA inh pH 4.5, HTT aggregate)
COc1ccc(C2CC(O)(c3ccccc3)Oc3c(C)ccc(C(C)C)c32)cc1 (configuration not stated)	none (no result: GLA inh pH 4.5, HTT cytoprotect, HTT aggregate)
CCOC(=O)c1c(NS(=O)(=O)c2cccc(OC)c2)sc2c1CCC2	HTT cytoprotect 14µM
CC1=NN(c2ccccc2)C(=O)/C1=C/c1cccs1	none
C[C@@H]1CCC2C(C)(C)C3CC21CC[C@@]3(C)O (some centres not stated)	none (no result: HTT aggregate)
FC(F)(F)c1nc(N2CCCC2)ncc1-c1nnnn1-c1ccc(Cl)cc1	HTT cytoprotect 3.5µM, HTT aggregate inconclusive
Cc1ccccc1-c1ccc2ncnc(-n3ccnc3)c2c1	HTT cytoprotect 1µM (no result: GLA inh pH 4.5, HTT aggregate)
S=C1Cc2ccccc2N1	HTT cytoprotect 1.26µM
C=C1CCN(C(Cc2ccccc2)C(=O)NC2CCN(Cc3ccccc3)CC2)S(=O)(=O)c2ccccc21 (configuration not stated)	none (no result: GLA inh pH 4.5, HTT cytoprotect, HTT aggregate)
O=C(c1cc2sccc2n1Cc1ccccc1)N1CCN(c2nc3ccccc3s2)CC1	HTT aggregate 7.9µM
O=C(O)c1ccc(S(=O)(=O)N[C@H](Cc2ccc(O)cc2)C(=O)O)cc1	none (no result: GLA inh pH 4.5, HTT cytoprotect, HTT aggregate)
CC(OC(=O)c1ccccc1Br)C(=O)Nc1nc(-c2cccc([N+](=O)[O-])c2)cs1 (configuration not stated)	none
COC(=O)[C@@H](c1ccccc1Cl)N1CCc2sccc2C1	none (no result: GLA inh pH 4.5, HTT aggregate)
Cc1ccc2[nH]c(=O)c(CN(Cc3nnnn3Cc3ccccc3)C3CCCC3)cc2c1	HTT aggregate 0.89µM
COc1ccccc1-[n+]1c(C)cc(/C=C2\Sc3ccccc3N2C)cc1C	HTT aggregate 0.89µM
CC(C)(C)c1ccc(-n2nc(C#N)c(Cl)cc2=O)cc1	HTT aggregate 5µM
O=C1CCCC(=NCc2ccco2)C1	none
COc1ccc(N2C(=O)CC3(CCCC3)CC2=O)cc1	HTT cytoprotect 3.2µM
CC[C@H](C)[C@H](NC(=O)[C@H](Cc1ccc(O)cc1)NC(=O)[C@@H]1CCCN1C(=O)[C@@H](NC(=O)[C@@H](N)CCCCN)[C@@H](C)CC)C(=O)N[C@@H](CC(C)C)C(=O)O	none (no result: GLA inh pH 4.5, HTT cytoprotect, HTT aggregate)
NC(=S)n1[nH]c(-c2ccc([N+](=O)[O-])cc2)c(N=Nc2ccc(Cl)cc2)c1=O	HTT aggregate 7.9µM
N#C/C(=C\c1ccccc1)C(=O)Nc1cc(S(=O)(=O)N2CCOCC2)ccc1N1CCCC1	HTT cytoprotect 0.708µM, HTT aggregate inconclusive
CCCN1CCC(=O)N(C(CSc2ccc(Br)cc2)c2ccccc2)CC1 (configuration not stated)	none (no result: GLA inh pH 4.5, HTT cytoprotect, HTT aggregate)
Cc1cc(-c2nc3cccnc3s2)ccc1NS(=O)(=O)c1ccc2c(c1)OCCO2	GLA inh pH 4.5 inconclusive, aGal spleen mod inconclusive, HTT aggregate inconclusive
CCC(=O)OC1(C)C(=O)C=C2C=C(CCCNC(=O)OC(C)(C)C)OC=C2C1=O (configuration not stated)	none (no result: HTT aggregate)
Cc1ccc([N+](=O)[O-])cc1N=Nc1c(-c2ccc([N+](=O)[O-])cc2)[nH]n(C(N)=S)c1=O	none (no result: HTT cytoprotect)
CC(C)(C)N1C(=O)[C@@H]2[C@H]3C(=CC[C@H]2C1=O)C(=O)[C@H]1O[C@H]1[C@H]3O	HTT cytoprotect 5.6µM (no result: GLA inh pH 4.5, HTT aggregate)
O=c1oc2ccc3ccccc3c2cc1-c1nnc(-c2ccccc2)o1	none
COC(=O)C1=C[C@@H](C(=O)OC)C2C3=C(C(=O)[C@]2(C)NC(=O)c2ccccc2)[C@H](C)n2c(=O)n(C)c(=O)n2[C@@H]3C1 (some centres not stated)	none (no result: GLA inh pH 4.5, HTT cytoprotect, HTT aggregate)

Screening results (PubChem)
